Data: PubChem BioAssay (EPA / NIEHS)
Values joined by “and” are separate entries in the source; they are usually repeats but may differ in a detail not shown here. Equal values may be shown once. Results filed as inconclusive are left out. The source holds several records for some structures; these can differ, active in one and inactive in another. Active and inactive are the calls of the source. The calls were made as follows, unless noted: active = hit-call score of the fitted dose curve at least 0.9, where 1 is the maximum; inactive = score below 0.9.

Key:
[1] = read-out: Nuclear factor erythroid 2-related factor 2 (Homo sapiens) (UniProt Q16236); assay: LTEA_HepaRG_NFE2L2: Life Technologies and Expression Analysis (LTEA) Assay for Nuclear factor erythroid 2-related factor 2 (NFE2L2) Transcription Factor using HepaRG (AID 2283527); conditions: mRNA level, 48 h; actives raise or lower the signal;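 also: TaqMan qRT-PCR transcript level normalised to ACTB GAPDH and POLR2A housekeeping genes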
Summary of the method: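 Human liver HepaRG line treated in duplicate for 48 h with an eight-point series topping at 100 uM. Gene expression of NFE2L2 by qRT-PCR, bidirectionally fitted against the vehicle control.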

[2] = read-out: succinate dehydrogenase complex iron sulfur subunit B (SDHB), SDHB (gene 6390); assay: LTEA_HepaRG_SDHB: Life Technologies and Expression Analysis (LTEA) Assay for succinate dehydrogenase complex iron sulfur subunit B (SDHB) using HepaRG (AID 2283528); conditions: mRNA level, 48 h; actives raise or lower the signal
Summary of the method: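 A human HepaRG culture in serum-free induction medium received test chemicals for 48 h over an eight-point range capped at 100 uM. SDHB expression change was quantified by qRT-PCR.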

[3] = read-out: Signal transducer and activator of transcription 3 (Homo sapiens) (UniProt P40763); assay: LTEA_HepaRG_STAT3: Life Technologies and Expression Analysis (LTEA) Assay for Signal transducer and activator of transcription (STAT3) using HepaRG (AID 2283529); conditions: mRNA level, 48 h; actives raise or lower the signal
Summary of the method: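 In this transcriptional endpoint, HepaRG cultures receive test chemicals at up to 100 uM for 48 h, tested in duplicate. STAT3 mRNA is normalized to ACTB, GAPDH and POLR2A.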

[4] = read-out: solute carrier (SLCO1B1), SLCO1B1 (gene 10599); assay: LTEA_HepaRG_SLCO1B1: Life Technologies and Expression Analysis (LTEA) Assay for solute carrier (SLCO1B1) using HepaRG (AID 2283530); conditions: mRNA level, 48 h; actives raise or lower the signal
Summary of the method: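 HepaRG, serum-free induction medium, 48 h dosing, 8-pt half-log from 100 uM, 0.5% DMSO vehicle, duplicates. Readout: SLCO1B1 mRNA, qRT-PCR, ACTB/GAPDH/POLR2A normalization; up or down fit vs DMSO.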

[5] = read-out: sulfotransferase 2A1 (SULT2A1), SULT2A1 (gene 6822); assay: LTEA_HepaRG_SULT2A1: Life Technologies and Expression Analysis (LTEA) Assay for sulfotransferase 2A1 (SULT2A1) using HepaRG (AID 2283531); conditions: mRNA level, 48 h; actives raise or lower the signal
Summary of the method: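 Transcript levels of SULT2A1, quantified by qRT-PCR and normalized to three housekeeping genes, serve as the readout. Human HepaRG cultures receive test chemicals for 48 h at up to 100 uM in half-log steps, with 0.5% DMSO vehicle.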

[6] = read-out: Transforming Growth Factor (TGFA), TGFA (gene 7039); assay: LTEA_HepaRG_TGFA: Life Technologies and Expression Analysis (LTEA) Assay for Transforming Growth Factor (TGFA) using HepaRG (AID 2283532); conditions: mRNA level, 48 h; actives raise or lower the signal
Summary of the method: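 Gene expression of TGFA was quantified by qRT-PCR after human HepaRG cells were treated for 48 h with test chemicals (eight concentrations, highest 100 uM, 0.5% DMSO). Activity in either direction was fitted relative to DMSO.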

[7] = read-out: Transforming Growth Factor (TGFB1), TGFB1 (gene 7040); assay: LTEA_HepaRG_TGFB1: Life Technologies and Expression Analysis (LTEA) Assay for Transforming Growth Factor (TGFB1) Transporter using HepaRG (AID 2283533); conditions: mRNA level, 48 h; actives raise or lower the signal
Summary of the method: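 HepaRG, 48 h post-plating, switched to serum-free induction medium; chemicals 100 uM top, half-log, 8 pts, 0.5% DMSO, dup; 48 h exposure; RNA → Fluidigm TaqMan qRT-PCR; norm ACTB/GAPDH/POLR2A; bidirectional fit vs DMSO.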

TIMP1, TIMP1 (gene 7076) = assay: LTEA_HepaRG_TIMP1: Life Technologies and Expression Analysis (LTEA) Assay for TIMP1 using HepaRG (AID 2283534); conditions: mRNA level, 48 h; actives raise or lower the signal;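 also: TaqMan qRT-PCR signal normalized to ACTB GAPDH and POLR2A housekeeping genes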
Summary of the method: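 Readout is TIMP1 mRNA level measured by qRT-PCR and normalized to three housekeeping genes. Human HepaRG cells were treated for 48 h in duplicate at eight concentrations up to 100 uM (0.5% DMSO); gain or loss fitted against DMSO.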

[8] = read-out: Tumor necrosis factor receptor 1 (TNFRSF1A), TNFRSF1A (gene 7132); assay: LTEA_HepaRG_TNFRSF1A: Life Technologies and Expression Analysis (LTEA) Assay for Tumor necrosis factor receptor 1 (TNFRSF1A) using HepaRG (AID 2283535); conditions: mRNA level, 48 h; actives raise or lower the signal
Summary of the method: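 Read-out is TNFRSF1A transcript level by TaqMan qRT-PCR, normalized to three housekeeping genes, scored as gain or loss of signal versus 0.5% DMSO. Human HepaRG cells received test chemicals for 48 h at up to 100 uM (half-log series).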

[9] = read-out: Thyroid Hormone Responsive (THRSP), THRSP (gene 7069); assay: LTEA_HepaRG_THRSP: Life Technologies and Expression Analysis (LTEA) Assay for Thyroid Hormone Responsive (THRSP) using HepaRG (AID 2283536); conditions: mRNA level, 48 h; actives raise or lower the signal
Summary of the method: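 Cell model: human HepaRG, approx. 100,000 cells/well, 0.5% DMSO vehicle. Exposure lasts 48 h; phenobarbital 1 mM serves as induction positive control. Gene expression is measured by qRT-PCR against three endogenous control genes.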

[10] = read-out: Cellular tumor antigen p53 (Homo sapiens) (UniProt P04637); assay: LTEA_HepaRG_TP53: Life Technologies and Expression Analysis (LTEA) Assay for Tumor Protein P53 (TP53) using HepaRG (AID 2283537); conditions: mRNA level, 48 h; actives raise or lower the signal
Summary of the method: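 Gain or loss of TP53 mRNA signal is scored relative to 0.5% DMSO after 48 h chemical treatment of HepaRG liver cells, tested in duplicate at eight half-log concentrations up to 100 uM.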

[11] = read-out: UDP glucuronosyltransferase (UGT1A1), UGT1A1 (gene 54658); assay: LTEA_HepaRG_UGT1A1: Life Technologies and Expression Analysis (LTEA) Assay for UDP glucuronosyltransferase (UGT1A1) using HepaRG (AID 2283538); conditions: mRNA level, 48 h; actives raise or lower the signal
Summary of the method: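 HepaRG, 48 h chemical exposure (top 100 uM, half-log 8-pt, 0.5% DMSO vehicle), duplicate wells; qRT-PCR (TaqMan, Fluidigm array) for UGT1A1 mRNA, housekeeping-normalized; bidirectional curve fit vs DMSO baseline.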

[12] = read-out: UDP glucuronosyltransferase (UGT1A6), UGT1A6 (gene 54578); assay: LTEA_HepaRG_UGT1A6: Life Technologies and Expression Analysis (LTEA) Assay for UDP glucuronosyltransferase (UGT1A6) using HepaRG (AID 2283539); conditions: mRNA level, 48 h; actives raise or lower the signal
Summary of the method: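 HepaRG, 48 h post-plating switch to serum-free induction medium; chemical 48 h, 100 uM top, half-log x8, duplicate, 0.5% DMSO. Phenobarbital 1mM induction control. UGT1A6 mRNA by TaqMan qRT-PCR; gain/loss fit vs DMSO.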

[13] = read-out: X-box binding protein 1 (XBP1), XBP1 (gene 7494); assay: LTEA_HepaRG_XBP1: Life Technologies and Expression Analysis (LTEA) Assay for X-box binding protein 1 (XBP1) using HepaRG (AID 2283540); conditions: mRNA level, 48 h; actives raise or lower the signal
Summary of the method: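 Transcript levels of XBP1, measured by qRT-PCR and normalised to three housekeeping genes, were fitted bidirectionally relative to 0.5% DMSO controls. Human HepaRG cells received eight-point half-log dilutions from 100 uM for 48 h.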

[14] = LTEA_HepaRG_LDH_cytotoxicity: Cytotoxicity Assessment in the Life Technologies and Expression Analysis (LTEA) Assay (AID 2283563; active = hit-call score of the fitted dose curve at least 0.9, where 1 is the maximum;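 as to AC50: LDH activity released into spent culture medium as a marker of cell death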)
Summary of the method: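 Cells were thawed and plated for 48 h. Medium was then replaced with serum-free induction medium. Chemicals (8 half-log points, maximum 100 uM, 0.5% DMSO) were added in duplicate for 48 h, after which spent medium was assayed for LDH.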

[15] = ATG_XTT_Cytotoxicity: Cytotoxicity Assessment in the Attagene TRANS-FACTORIAL HepG2 Assay (AID 2283584; active = hit-call score of the fitted dose curve at least 0.9, where 1 is the maximum;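 as to AC50: cells exposed to compound for 24 h before reading; active means loss of viability signal versus DMSO baseline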)
Summary of the method: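 Cells: human HepG2, transiently transfected with MRTU reporter constructs. Exposure 24 h. Readout: XTT, cell number. Baseline/neg ctrl DMSO; loss-of-signal scored.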

[16] = TOX21_p53_BLA_p3_viability: Viability Assessment in the Tox21 HCT-116 p53 Agonism Beta-lactamase Assay, Phase 3 (AID 2283593; active = hit-call score of the fitted dose curve at least 0.9, where 1 is the maximum;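 also: cells exposed to compound for 16 h before reading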)
Summary of the method: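 HCT-116 cells (4000/well) rested 5 h at 37C, then got DMSO compounds by pin tool (217-fold dilution) for 16 h at 37C, 5% CO2. After the bla read, CellTiter-Glo was added and luminescence read at 30 min, room temperature.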

[17] = target: Cellular tumor antigen p53 (Homo sapiens) (UniProt P04637); assay: TOX21_p53_BLA_p3_ratio: Tox21 HCT-116 p53 Agonism Beta-lactamase Assay, Ratio, Phase 3 (AID 2283596; active = hit-call score of the fitted dose curve at least 0.9, where 1 is the maximum)
Summary of the method: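 Cells were seeded at 4000/well, rested 5 h at 37C, then dosed with DMSO compound solutions (217-fold dilution) for 16 h. CCF4-AM substrate was loaded for 2 h at room temperature, and the 460/530 nm emission ratio was fitted for gain of signal versus DMSO.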

[18] = TOX21_p53_BLA_p4_viability: Viability Assessment in the Tox21 HCT-116 p53 Agonism Beta-lactamase Assay, Phase 4 (AID 2283597; active = hit-call score of the fitted dose curve at least 0.9, where 1 is the maximum;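 also: hits lower the luminescence signal meaning cytotoxicity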)
Summary of the method: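 Readout: ATP luminescence (CellTiter-Glo), measured 30 min after reagent addition at RT. The reagent followed a 2 h CCF4-AM incubation, and the cells had been exposed to compound for 16 h at 37C.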

Measured: AC50

Sequence of Nuclear factor erythroid 2-related factor 2 (Homo sapiens) (Q16236 whole entry, looked up): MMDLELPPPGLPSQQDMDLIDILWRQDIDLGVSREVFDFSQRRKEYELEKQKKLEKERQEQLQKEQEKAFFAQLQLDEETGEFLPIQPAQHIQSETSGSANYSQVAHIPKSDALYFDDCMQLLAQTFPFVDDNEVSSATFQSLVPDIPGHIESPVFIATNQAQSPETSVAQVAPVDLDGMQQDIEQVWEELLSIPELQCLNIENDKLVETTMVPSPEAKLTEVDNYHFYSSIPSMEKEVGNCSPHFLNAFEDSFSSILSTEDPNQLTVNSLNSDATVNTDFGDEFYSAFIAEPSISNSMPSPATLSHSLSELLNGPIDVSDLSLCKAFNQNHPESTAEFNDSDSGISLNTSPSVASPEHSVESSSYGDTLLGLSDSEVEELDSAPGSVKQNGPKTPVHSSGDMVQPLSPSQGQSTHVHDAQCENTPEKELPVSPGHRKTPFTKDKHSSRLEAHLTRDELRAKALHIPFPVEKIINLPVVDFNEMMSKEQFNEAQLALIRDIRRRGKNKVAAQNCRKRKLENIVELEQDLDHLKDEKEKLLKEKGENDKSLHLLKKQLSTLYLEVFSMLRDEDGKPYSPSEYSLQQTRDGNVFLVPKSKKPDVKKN
Sequence of Cellular tumor antigen p53 (Homo sapiens) (P04637 whole entry, looked up): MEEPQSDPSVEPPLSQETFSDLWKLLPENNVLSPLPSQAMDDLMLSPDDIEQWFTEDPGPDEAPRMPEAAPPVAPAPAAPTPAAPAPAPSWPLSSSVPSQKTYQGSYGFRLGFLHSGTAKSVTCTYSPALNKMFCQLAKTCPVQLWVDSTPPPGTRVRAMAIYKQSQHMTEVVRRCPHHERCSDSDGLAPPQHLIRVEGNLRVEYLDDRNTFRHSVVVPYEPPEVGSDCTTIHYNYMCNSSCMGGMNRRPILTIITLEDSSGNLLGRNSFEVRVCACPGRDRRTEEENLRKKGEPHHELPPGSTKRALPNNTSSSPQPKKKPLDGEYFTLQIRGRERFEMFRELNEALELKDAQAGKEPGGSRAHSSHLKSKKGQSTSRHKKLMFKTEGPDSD
Sequence of Signal transducer and activator of transcription 3 (Homo sapiens) (P40763 whole entry, looked up): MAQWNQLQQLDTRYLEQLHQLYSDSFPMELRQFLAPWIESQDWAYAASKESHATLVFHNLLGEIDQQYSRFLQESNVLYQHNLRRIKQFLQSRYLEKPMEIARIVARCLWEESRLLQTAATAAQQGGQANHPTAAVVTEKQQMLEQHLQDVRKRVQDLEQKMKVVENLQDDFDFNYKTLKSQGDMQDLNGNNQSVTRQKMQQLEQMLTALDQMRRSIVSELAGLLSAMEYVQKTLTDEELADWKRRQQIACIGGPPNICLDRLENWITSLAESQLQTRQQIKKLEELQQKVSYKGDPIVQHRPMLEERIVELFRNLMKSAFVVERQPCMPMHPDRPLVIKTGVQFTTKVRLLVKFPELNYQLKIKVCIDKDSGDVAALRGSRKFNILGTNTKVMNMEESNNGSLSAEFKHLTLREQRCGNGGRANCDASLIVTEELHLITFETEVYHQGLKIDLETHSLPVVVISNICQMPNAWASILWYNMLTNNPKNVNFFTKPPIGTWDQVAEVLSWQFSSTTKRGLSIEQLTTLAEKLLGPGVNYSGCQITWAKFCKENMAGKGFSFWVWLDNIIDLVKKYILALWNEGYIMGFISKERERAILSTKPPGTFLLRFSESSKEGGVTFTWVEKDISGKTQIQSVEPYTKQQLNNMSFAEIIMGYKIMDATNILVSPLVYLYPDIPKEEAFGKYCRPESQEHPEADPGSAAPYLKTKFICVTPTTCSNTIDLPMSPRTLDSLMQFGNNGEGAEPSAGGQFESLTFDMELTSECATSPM

CC(=O)S[C@@H]1CC2=CC(=O)CC[C@]2(C)[C@H]2CC[C@@]3(C)[C@@H](CC[C@@]34CCC(=O)O4)[C@H]12
active: [4] 50.4 µM | [5] 50 µM | [9] 36.5 µM | [11] 72.2 µM | [12] 50 µM | [13] 50 µM | [14] 79.1 µM
inactive: all other assays above

CC(C)CCCCCCc1ccc(O)cc1
inactive: [1] | [2] | [3] | [5] | [6] | [7] | TIMP1, TIMP1 (gene 7076) | [8] | [9] | [10] | [11] | [12] | [13] | [14] | [16] | [17] | [18]
active: [15] 50 µM [middle of 4 runs] | [16] 66.6 µM and 71.5 µM | [17] 71.2 µM | [18] 25.6 µM and 34.7 µM

CCCN(CCC)c1c([N+](=O)[O-])cc(C(F)(F)F)c(N)c1[N+](=O)[O-]
active: [7] 50 µM | [9] 22.5 µM | [11] 6.48 µM | [13] 28.9 µM | [16] 44.7 µM | [17] 81.1 µM | [18] 20.7 µM
not listed: [15]
inactive: all other assays above

O=C(c1ccccc1)C1CCCCC1
not listed: [4] | [16] | [17] | [18]
inactive: all other assays above

c1ccc(Nc2ccccc2)cc1
not listed: [17]
inactive: all other assays above

CCCCC(CC)CN1C(=O)C2C3C=CC(C3)C2C1=O (stereo not drawn)
active: [5] 86.1 µM | [7] 78.8 µM | [9] 22.9 µM | [11] 88.5 µM | [18] 73.3 µM
not listed: [16] | [17]
inactive: all other assays above
